Results filed as inconclusive are left out. Active and inactive are the calls of the source. Calls come from the whole dose curve; as a rule, active = well fitted inhibition curve with a large enough effect; inconclusive = small, poorly fitted or top-dose-only effect; inactive = flat fitted curve, though single readings scatter.
test system: CRL-7250; assay: qHTS assay to identify novel small-molecules to repurpose for Merkel cell carcinoma treatment (AID 1296009); details: MCC and control cell lines, CellTiter-Glo viability, 72 h; at 44.8 µM (top of the series) unless noted; note: nearly all actives have a fitted effect of over 60% in size
How it was run: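 Cells exposed to NPC (8-point) and MIPE (11-point) compound dilutions for 72 hr at 37 degree celsius; viability read by CellTiter-Glo luminescence, normalized to no-cell and DMSO in-plate controls.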

SMILES | outcome
C/C(=C(\CCO)SS/C(CCO)=C(\C)N(C=O)Cc1cnc(C)nc1N)N(C=O)Cc1cnc(C)nc1N | inactive
Cc1c[nH]c2ccccc12 | inactive
CC(CCc1ccccc1)NCC(O)c1ccc(O)c(C(N)=O)c1 (stereo unspecified) | inactive
COc1c2occc2c(OC)c2c(=O)cc(C)oc12 | inactive
CCOC(=O)C(O)c1ccccc1 (stereo unspecified) | inactive
O=C(O)c1ccc[n+]([O-])c1 | inactive
CN1CCN(C(=O)C2CCCCC2)CC1 | inactive
FC(F)(F)c1ccccc1-n1ccnc1 | inactive
CCN(CC)C(C)CN1c2ccccc2Sc2ccccc21 (stereo unspecified) | inactive
CC(N=C(NC#N)Nc1ccncc1)C(C)(C)C (stereo unspecified) | inactive
CC(C)(Oc1ccc(C2CC2(Cl)Cl)cc1)C(=O)O (stereo unspecified) | inactive [at 92 µM]
O=C(OOC(=O)c1ccccc1)c1ccccc1 | inactive
Cn1c(=O)c2[nH]c(Br)nc2n(C)c1=O | inactive
Oc1ccccc1-c1nnco1 | inactive
CCS(=O)(=O)CCn1c([N+](=O)[O-])cnc1C | inactive
NCCCNCCSP(=O)(O)O | inactive [at 9.27 µM]
CC(=O)[C@H]1CC[C@H]2[C@@H]3C[C@H](C)C4=CC(=O)CC[C@]4(C)[C@H]3[C@@H](O)C[C@]12C | inactive
CC[C@]12CCCN3CCc4c(n(c5ccccc45)[C@@](O)(C(=O)OC)C1)[C@@H]32 | inactive
CCN(CC)CCNC(=O)c1ccc(N)cc1 | inactive
CN(C)C(=O)COC(=O)Cc1ccc(OC(=O)c2ccc(N=C(N)N)cc2)cc1 | inactive
COc1ccc2cc1Oc1cc3c(cc1OC)CC[N+](C)(C)[C@H]3Cc1ccc(cc1)Oc1c(OC)c(OC)cc3c1[C@@H](C2)[N+](C)(C)CC3 | inactive

Reference: PubChem BioAssay (NCATS)
